Test results reported in PubChem BioAssay.
Where “and” joins values, the source holds several entries; their conditions need not be identical. Equal values may be shown once. For some assays here: Entries with a potency or affinity are not part of this list. The source holds several records for some structures; these can differ, active in one and inactive in another. Calls of active or inactive are those of the source. Rule as the data show it, unless noted: active = parasite load remaining mostly below about 12% (no sharp cut-off); inactive = mostly above about 10%.

Legend:
[1] = polyglutamine-triggered caspase-3 activation inhibitors, cell-based (AID 1583); settings: polyglutamine-induced caspase-3 activation, cell assay; stronger effect = higher value;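 tested at 10 µM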
[2] = suppressors of polyQ aggregation in yeast, 75Q-TubU reporter (AID 1593); settings: Yeast 75Q polyglutamine aggregation reporter
[3] = rescue of polyQ-huntingtin neuronal dysfunction in worms, whole organism, C. elegans mechanosensory neurons, N-terminal huntingtin (AID 1599); settings: touch response, stronger effect = higher value
[4] = inhibitors of mitochondrial cytochrome c release, biochemical, purified mitochondria (AID 1603); settings: stronger effect = lower value;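 also: mouse liver mitochondria challenged with calcium chloride; signal normalized to the plate average as 100%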
[5] = inhibitors of polyQ protein aggregation (AID 1604); settings: polyglutamine-induced protein aggregation inhibition assay; stronger effect = higher value; tested at 2.5 µM
[6] = enhancers of glutamate uptake in motor neurons, MN-1 cell line (AID 1612); settings: MN-1 motor neuron cells, stronger effect = higher value;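 also: tested at 1 µM final; 0% = mean of DMSO vehicle wells on each plate; positive means more glutamate uptake than control and negative means less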
[7] = suppressors of polyglutamine aggregation in yeast, 75Q-TubH (AID 1616); settings: S. cerevisiae 75Q-TubH polyglutamine aggregation suppression; stronger effect = higher value
[8] = liver-stage malaria parasite growth inhibition, primary screen, cell-based, HepG2, luciferase luminescence, HepG2 viability (AID 624349);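 also: 100% = mean of DMSO negative control wells on the same plate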; settings: P. berghei liver stage in HepG2, luciferase luminescence, concentration not given here; parasite load remaining: stronger effect = lower value; viability: measured here: HepG2 viability without parasites
[9] = differential killing of epithelial or mesenchymal cells, primary screen, imaging, PC-3E GFP, TEM4-18 mCherry, co-culture (AID 1345086;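 active = compounds killing one labelled cell type while sparing the other, by normalised counts and ratio limits, not self-fluorescent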;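 as to all read-outs here: cells exposed to compound for 72 h before imaging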;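 as to red/green cell ratio (normalised): normalised mesenchymal count divided by normalised epithelial count so high means epithelial killing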); settings: imaging cell counts, at 1 µM; for red/green cell ratio (normalised): actives lie on both sides, counts scaled to control wells, 1 = unselective
[10] = sensitizers of A549 cells to miR-34 induction, primary screen, imaging, A549 dox-inducible miR-34, nuclei and caspase counts (AID 1347080;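 active = compounds whose cell count with miR-34 switched on is under 0.7 times the count with it off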); settings: A549 miR-34 inducible, Hoechst nuclei count, 48 h
[11] = reducers of polyQ inclusions in PC12 cells, cell-based, NGF-treated PC12, GFPQ80 (AID 1614); settings: PC12 NGF-treated GFP-polyQ80 inclusion reduction;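 also: lower means fewer inclusions and 0 means no inclusions at all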
[12] = system: Hepatitis C virus NS3 helicase; assay: HCV NS3 helicase inhibitors, primary screen, biochemical, fluorescence polarization, LOPAC1280 library (AID 687035; in the data active = inhibition above about 37%); settings: Purified HCV NS3 helicase, Cy5-dT15 ssDNA binding fluorescence polarization; stronger effect = higher value; concentration not given here
[13] = Cy5 fluorescence quenching or enhancement artefacts, artefact control for HCV NS3 helicase inhibitor project, biochemical, LOPAC1280 (AID 687037; call rule not given here); settings: Cy5-DNA-NS3h complex fluorescence interference counterscreen
[14] = measured here: epithelial PC-3E GFP cell survival
[15] = measured here: mesenchymal TEM4-18 mCherry cell survival
[16] = stronger effect = lower value, cell number ratio, induced over uninduced
[17] = measured here: relative caspase fold change +Dox/-Dox
[18] = measured here: total cells with miR-34 induction, stronger effect = lower value
[19] = measured here: total cells without miR-34 induction

CC[C@H]1CN2CCc3cc(OC)c(OC)cc3C2C[C@@H]1CC1NCCc2cc(OC)c(OC)cc21 (stereo partly specified)
inhibition [1]: 43.8%
score [2]: 1.69
rescue above control [3]: -0.41
cytochrome c release ratio [4]: 1.03
inhibition of aggregation [5]: 67.5%
glutamate uptake change [6]: -39.3%
aggregation suppression score [7]: 1.03
parasite load remaining [8]: -0.06% (active) and -0.06% (inactive)
viability [8]: 69.1% and 43.7%
red/green cell ratio (normalised) [9]: 0.69 (inactive)
normalised cell number [9, 14]: 0.22
normalised cell number [9, 15]: 0.15
fold change [10, 16]: 1.07 (inactive)
fold change [10, 17]: 1.51
cell count [10, 18]: 2470
cell count [10, 19]: 2320

CN[C@@H]1C(OC2[C@H](O[C@H]3[C@H](O)[C@@H](O)[C@H](N=C(N)N)[C@@H](O)[C@@H]3N=C(N)N)OC(C)[C@]2(O)CO)OC(CO)C(O)C1O (stereo partly specified)
inhibition [1]: -7.45%
score [2]: 1.24
rescue above control [3]: 1.04
cytochrome c release ratio [4]: 0.93
inhibition of aggregation [5]: 82.2%
glutamate uptake change [6]: -1.61%
inclusion score [11]: 2
aggregation suppression score [7]: 1.17
parasite load remaining [8]: 87.5% (inactive) and 63.1% (inactive)
viability [8]: 69.8% and 93.3%
red/green cell ratio (normalised) [9]: 1.34 (inactive)
normalised cell number [9, 14]: 1.05
normalised cell number [9, 15]: 1.41
fold change [10, 16]: 0.819 (inactive)
fold change [10, 17]: 1.34
cell count [10, 18]: 10800
cell count [10, 19]: 13200

NC(N)=N/N=C\c1c(Cl)cccc1Cl
inhibition [1]: -8.15%
score [2]: 1.22
rescue above control [3]: -12.2
cytochrome c release ratio [4]: 1.41
inhibition of aggregation [5]: 61%
glutamate uptake change [6]: 33.9%
inclusion score [11]: 2
aggregation suppression score [7]: 0.91
parasite load remaining [8]: 56% (inactive) and 40.7% (inactive)
viability [8]: 69.3% and 86.4%
inhibition [12]: 0% (inactive)
fluorescence ratio (interference) [13]: 1 (inactive)
red/green cell ratio (normalised) [9]: 1.13 (inactive)
normalised cell number [9, 14]: 1.05
normalised cell number [9, 15]: 1.18
fold change [10, 16]: 0.816 (inactive)
fold change [10, 17]: 0.826
cell count [10, 18]: 8780
cell count [10, 19]: 10800

CC(=O)[C@@]1(O)CCC2C3C[C@H](C)C4=CC(=O)C=CC4(C)[C@@]3(F)[C@@H](O)C[C@@]21C (stereo partly specified)
inhibition [1]: 8.98%
score [2]: 1.5
rescue above control [3]: 24.4
cytochrome c release ratio [4]: 0.92
inhibition of aggregation [5]: -25.4%
glutamate uptake change [6]: 25.3%
inclusion score [11]: 3
aggregation suppression score [7]: 1.45
parasite load remaining [8]: 116% (inactive) and 26.7% (inactive)
viability [8]: 75.2% and 95.6%
red/green cell ratio (normalised) [9]: 1.21 (inactive)
normalised cell number [9, 14]: 1.18
normalised cell number [9, 15]: 1.43
fold change [10, 16]: 0.851 (inactive)
fold change [10, 17]: 3.38
cell count [10, 18]: 7310
cell count [10, 19]: 8590

CCCC(=O)O[C@]1(C(=O)CO)CCC2[C@@H]3CCC4=CC(=O)CC[C@]4(C)C3[C@@H](O)C[C@@]21C (stereo partly specified)
inhibition [1]: -18.1%
score [2]: 1.15
rescue above control [3]: -7.82
cytochrome c release ratio [4]: 1.03
inhibition of aggregation [5]: 77.8%
glutamate uptake change [6]: 33.4%
inclusion score [11]: 2
aggregation suppression score [7]: 1.38
parasite load remaining [8]: 170% (inactive) and 68.7% (inactive)
viability [8]: 85% and 121%
red/green cell ratio (normalised) [9]: 1.26 (inactive)
normalised cell number [9, 14]: 1.07
normalised cell number [9, 15]: 1.34
fold change [10, 16]: 0.953 (inactive)
fold change [10, 17]: 2.16
cell count [10, 18]: 7610
cell count [10, 19]: 7980
